Screens deposited in PubChem by National Center for Advancing Translational Sciences (NCATS).
A selection: hits, their analogues and other compounds. The true share with any hit is near 19%.
HT1080 IDH1KD tx – HT-1080 IDH1 knockdown cell toxicity (counter line); HT-1080 IDH1 knockdown viability, ATP luminescence, 48 h; Potency, µM (doses to about 46.1 µM), for inactives: at the top dose activity, negative = toxicity, actives largely listed as cytotoxic; 360,000 tested, 2% active; AID 686971;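 note: potency is the fitted concentration of half-maximal effect; 0% = DMSO wells and -100% = cell-free medium wells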
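Using the IDH1-knockdown HT-1080 line run in the same batch and compound series as the NT line, viability after 48 h at 37 °C was determined by CellTiter-Glo luminescence and expressed as % activity.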
HT1080NT lethal – kills 2HG-producing HT-1080-NT fibrosarcoma cells | HT-1080-NT fibrosarcoma viability, CellTiter-Glo ATP luminescence, 48 h | Potency, µM (titrated, usually from 46.1 µM), for the others: at the highest dose activity, negative = less viability, hits mostly cytotoxic | 360,000 tested, 1.6% active;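 note: NT is the 2HG producing partner of a matched IDH1 knockdown line; potency is the fitted concentration of half-maximal effect; 0% = DMSO-treated cells and -100% = media-only wells without cells; nearly all actives have a fitted effect of over 55% in size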
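Fibrosarcoma NT cells, 750 per well in 5% FBS RPMI, were exposed to compound for 48 hours. Viability: CellTiter-Glo luminescence.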
IL1B secr inh – inhibitors of inflammasome signaling (IL-1 beta secretion); THP-1 LPS/ATP IL-1B secretion, AlphaLISA, 16 h; hits give low values; activity change, % at 57.5 µM; 360,000 tested, 4.7% active; in the data active = activity change below about -50%; inconclusive = mostly about -30% to -49%
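THP-1 cells pretreated 1 hr with compounds (up to 57.5 uM final), then stimulated with LPS (250 ng/mL final) plus ATP (1.25 mM final); secreted IL-1B measured by AlphaLISA after 16 hr, decreased signal indicating inhibition.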
TDP1 cell noCPT – qHTS for Inhibitors of human tyrosyl-DNA phosphodiesterase 1 (TDP1): qHTS in cells in absence of CPT. DT40 Tdp1-/- hTDP1 cells, no CPT, ATP luminescence, 48 h. Potency, µM (highest dose often 46.2 µM), for the others: at the top dose activity change, negative = growth inhibition, hits mostly inhibitors. 420,000 tested, 15% active. AID 686978, 2013; note: potency is the fitted concentration of half-maximal effect; nearly all actives have a fitted effect of over 55% in size
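Compound effects on proliferation are scored in DT40 Tdp1-/-;hTDP1 cells in the absence of CPT. ATP levels (CellTiter-Glo luminescence) are recorded after a ≥48 hr, 37 °C incubation.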
DT40 TDP1 CPT – DT40-hTDP1 cell growth loss with CPT | AID 686979 | chicken DT40 Tdp1-/-;hTDP1 cells + 20 nM CPT, ATP luminescence, 48 h | 420,000 tested, 12% active | Potency, µM (series often up to 46.2 µM), inactives show at the highest dose activity change, negative = growth inhibition, usual class: inhibitors; note: potency is the fitted concentration of half-maximal effect; nearly all actives have a fitted effect of over 55% in size
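Cell growth measured by CellTiter-Glo luminescence after a minimum 48 h, 37 C compound exposure with 20 nM CPT in Tdp1-knockout DT40 cells stably expressing hTDP1, seeded 400/well; qHTS titration format.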
Numbers without * were called inactive; u = inconclusive; x = not tested or not shown; [ ] = another dose, or the depositor's remark. Unless noted, calls come from the whole dose curve; as a rule, active = well fitted curve in the direction sought with a large enough effect; inconclusive = small, poorly fitted or top-dose-only effect, or another doubt; inactive = no such curve, though single readings can be large; an effect the other way counts as inactive or inconclusive. Unless noted, % is set by controls: 0 for no effect and ±100 for the full control effect.

SMILES	HT1080 IDH1KD tx	HT1080NT lethal	IL1B secr inh	TDP1 cell noCPT	DT40 TDP1 CPT
Cc1nn(Cc2ccccc2Cl)c(C)c1NC(=O)c1noc2c1CCCCC2	10µM*	-7%	-4	u	u
CN(NC1OC(=O)c2ccccc21)c1ccc(Cl)cc1[N+](=O)[O-] (stereo not given)	-18%	-2%	9	5%	2%
Cn1c(SCc2cc(=O)[nH]c3ccccc23)nnc1-c1ccc(Br)cc1	13%	6%	-3	u	u
Cc1cc(CNC(=O)C2(C(F)(F)F)C/C(=C\Cc3ccccc3)CCCO2)nn1C (stereo not given)	18%	7%	25	u	u
COc1ccc(NC(=O)CN(C)C(=O)CNC(=O)c2ccc3ccccc3c2)cc1	-8%	-11%	46	-9%	-6%
Cc1ccc([N+](=O)[O-])cc1NC(=O)Cc1ccc(F)cc1	-7%	-13%	-16	1%	-14%
Cc1cc(Nc2ccccc2)n(-c2ccccc2)n1	-3%	-15%	19	u	-18%
CC(C)=CCC/C(C)=C/CNC(=O)C[C@H]1C[C@H](C(=O)N2CCOCC2)[C@@]2(C)c3[nH]c4cc(-c5ccco5)ccc4c3CCN2C1=O	u	u	u	13µM*	21µM*
S=C(NNC(=S)Nc1ccccc1)Nc1ccccc1	4%	5%	u	3.3µM*	3.7µM*
CN(C)S(=O)(=O)c1ccc(NC(=S)NC(=O)C2CCC2)cc1	-3%	-4%	3	-4%	2%
COc1ccccc1C(=O)Nc1cccc(C(=O)OCc2cc(=O)n3nc(C4CC4)sc3n2)c1	x	x	x	u	0%
COC(C[C@@H](O)[C@@H](C)[C@H](O)COCc1ccccc1)OC	10%	8%	21	-17%	1%
COC(=O)c1cc(OC)c(OC)cc1NC(=O)c1ccco1	-11%	-12%	-62*	u	u
CCOc1ccc(CNC(=O)C2Cc3cc(S(=O)(=O)N4CCCC4)ccc3N2C(C)=O)cc1 (stereo not given)	5%	-1%	-27	6%	-27%
O=C1c2cccnc2-c2ncccc21	11%	19%	6	-15%	1%
Cc1ccc2[nH]c3ccccc3c(=O)c2c1	-22%	-11%	-16	12µM*	12µM*
CCOc1ccc(Nc2nc(N)c3ccccc3n2)cc1	18µM*	21µM*	-91*	u	7.3µM*
COc1ccc2[nH]cc(CCn3ccc(=O)c(C)c3C)c2c1	-1%	11%	20	11%	8%
O=C(c1ccc(CS(=O)c2cccc(Cl)c2)o1)N1CCN(c2ccccn2)CC1 (stereo not given)	u	u	82	9.2µM*	u
COCCNC(=O)c1csc(Nc2cccc3ccccc23)n1	3%	u	16	-29%	-12%
CCn1c2c(c3cc(C(=O)O)ccc31)CCCC2=O	0%	-4%	10	26µM*	u
COc1cccc(CNC(=O)Cc2nc3nc(C)cc(C)n3n2)c1	9%	4%	24	-18%	24%
C[C@@H](NC(=O)c1nc[nH]c1C(=O)N[C@@H](CCCCNC(=O)OC(C)(C)C)C(=O)OC(C)(C)C)c1ccccc1	u	6%	-25	-94%	u
CNC(=O)NC(=O)COc1ccc2oc3c(c2c1)CCCC3	10%	10%	0	-13%	4%
CCn1c2ccccc2c2cc(/C=C(/C#N)C(N)=S)ccc21	-16%	-17%	8	16µM*	u
SMILES	HT1080 IDH1KD tx	HT1080NT lethal	IL1B secr inh	TDP1 cell noCPT	DT40 TDP1 CPT
COc1ccc2c(c1)CCN=C2Cc1ccc(OC)c(OC)c1	u	-20%	u	16µM*	u
COc1cccc(CN(C)c2nc(-c3cccs3)nc3ccccc23)c1	u	-29%	-18	21µM*	18µM*
COC(=O)c1c(C)[nH]c(C(=O)C(C)OC(=O)c2cc(C)oc2C)c1C (stereo not given)	-23%	10%	8	16µM*	u
Cc1ccccc1C(=O)Nc1nc(-c2ccc(Br)cc2)ns1	x	x	x	21µM*	16µM*
Cc1cccc(OCC(=O)Nc2ccc3nc(SCc4ccccc4)sc3c2)c1	x	x	x	-27%	-30%
Cc1ccc(-n2ncc3c(SCc4cccc(C)c4)ncnc32)cc1	u	u	15	-29%	-24%
Cn1ncc(Cl)c1C(=O)NCc1ccc(Cl)cc1	-5%	-1%	26	8.2µM*	u
CC(=O)c1c(C)nn(CC(=O)NC2CCCN(Cc3ccc(CC(C)C)cc3)C2)c1C (stereo not given)	-23%	-16%	-28	u	21µM*
Cc1ccc(NC(=O)Cn2c(=O)n(CCCCC(=O)NCc3ccco3)c(=O)c3ccccc32)cc1	1%	0%	-18	15µM*	u
CC1CCC2(CC1)NC(=O)N(CC(=O)c1ccc(Cl)s1)C2=O (stereo not given)	-2%	5%	0	12%	14%
CC(CCc1ccccc1)NC(=O)CN1C(=O)NC2(CCCCC2C)C1=O (stereo not given)	0%	12%	5	-28%	-1%
Nc1nc(-c2ccc(Cl)cc2)nc(-c2ccc(Cl)cc2)n1	8%	0%	43	-8%	-30%
Cc1ccccc1OCC(=O)N/N=C/c1cc2ccccc2nc1Cl	-21%	-16%	-6	15µM*	15µM*
Cc1ccc(-n2cc3c(-c4cccc(Br)c4)nnc(C)c3n2)cc1	-2%	2%	-23	u	26µM*
CC(=O)Nc1ccc(-c2csc(NC(=O)Cc3ccccc3F)n2)cc1	-9%	-1%	-13	u	u
CC1(C)CC(=O)C2=C(C1)OC1=C(C(=O)CC(C)(C)C1)C2c1cc([N+](=O)[O-])cc([N+](=O)[O-])c1O	u	-20%	6	u	u
CCc1ccccc1N(C)C(=O)C1CCCN(c2ncnc3c2nc2n3CCCCC2)C1 (stereo not given)	x	x	x	4.1µM*	18µM*
CCN(C)C1CN(Cc2cn(Cc3ccc(Cl)cc3)nn2)S(=O)(=O)C1 (stereo not given)	0%	22%	3	-13%	-8%
CC(=O)Nc1ccc(Nc2nc(-c3c(C)nc4ccccn34)cs2)cc1	2.9µM*	u	u	0.82µM*	1µM*
COC(=O)c1c(-c2ccc(Cl)cc2)noc1N1CCN(c2cc(C)ccc2C)CC1	x	x	x	21µM*	15µM*
CCN(CC)S(=O)(=O)c1ccc(C)c(NC(=O)COc2ccc3c(C)cc(=O)oc3c2)c1	10%	10%	20	u	u
CCCCn1c(=NC(C)=O)c(C#N)cc2c(=O)n3cccc(C)c3nc21	-4%	4%	60	18µM*	-29%
Cc1cccc(Cc2cnc(N3C(=N)SC(c4ccccc4)C3=O)s2)c1 (stereo not given)	-15%	-2%	29	26µM*	29µM*
